Compounds with a hit are over-represented: about 21% of the library has one in this group of screens.
HCV inh: qHTS Assay for Inhibitors of Hepatitis C Virus (HCV). Huh7.5.1 HCVcc-Cre infection, luciferase reporter, 44 h. Potency, µM (doses to about 41.8 µM), hits mostly inhibitors. 3.4% of 340,000 active. AID 651820, 2012
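After 44 h co-culture of compound, cells and HCVcc-Cre (~0.5 moi), substrate is added for 15 min at room temperature and luciferase measured over 15 sec. Cells were seeded at 1,000/well and pre-cultured 4 h.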
HCMV inh: qHTS Assay for inhibitors of the human cytomegalovirus (HCMV) | 4.5% of 410,000 active | activity change, negative = inhibition, % at 57.5 µM | AID 1259415, 2018 | HFF cells, HCMV-luciferase reporter, 72 h; active compounds read low; in the data active = activity change below about -60%; inconclusive = no clear call, values can overlap the other calls; inactive = above about -39%
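Two-dose cell screen: HFF monolayers treated with compounds and infected with luciferase-expressing HCMV at 1 PFU/cell, 72 h at 37C, then lysed for luciferase measurement.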
Shiga toxin inh: A qHTS for Small Molecule Inhibitors of Shiga Toxin | 9.2% of 290,000 active | AID 2315, 2010 | inhibition, % at 38.7 µM | Vero cells, Shiga toxin protein synthesis inhibition reporter; in the data active = inhibition mostly above about 28%, no sharp cut-off; inactive = mostly below about 43%
Pf growth 48h: Primary qHTS for delayed death inhibitors of the malarial parasite plastid, 48 hour incubation. P. falciparum luciferase growth in erythrocytes, 48 h. Potency, µM (titrated, usually from 28.7 µM), usual class: inhibitors. 5.9% of 310,000 active
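Read-out is firefly luciferase luminescence from an integrated reporter in P. falciparum, so falling signal marks reduced parasite growth. Infected erythrocytes were at 2% hematocrit and 0.1% parasitemia (final) in Albumax-supplemented RPMI 1640.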
CHX counter: Cycloheximide Counterscreen for Small Molecule Inhibitors of Shiga Toxin; cell reporter, cycloheximide protein synthesis inhibition counterscreen; max response, %; 12% of 300,000 active; AID 2314, 2010; in the data active = max response mostly above about 13%, no sharp cut-off; inactive = mostly below about 14%; note: read at 38.3 µM for the half of the compounds with a filed dose
Pf growth 96h: Primary qHTS for delayed death inhibitors of the malarial parasite plastid, 96 hour incubation | P. falciparum luciferase reporter growth, 96 h | Potency, µM (top dose mostly 28.7 µM), most hits filed as inhibitors | 6.9% of 320,000 active | AID 504834, 2011
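Delayed-death screen, second-generation endpoint: infected erythrocytes, 2% hematocrit, 0.05% parasitemia final; 96 hours at 37 C, 5% CO2; luciferase detection reagent; luminescence decrease equals reduced growth.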
Numbers stand for hits; [ ] = dose if it differs, or a comment. Unless noted, calls come from the whole dose curve; as a rule, active = well fitted inhibition curve with a large enough effect; inconclusive = small, poorly fitted or top-dose-only effect, or another doubt; inactive = no such curve, though single readings can be large or run the other way.

COc1ccccc1CN(C)C(=O)c1cccc(S(=O)(=O)N2CCCC2)c1 was read as HCV inh inactive, HCMV inh inactive, Pf growth 48h inactive and Pf growth 96h inconclusive.
Screening O=C(Nc1cccnc1)C1=NN(C2CCS(=O)(=O)C2)C(=O)CC1 (stereo not given) returned HCV inh inactive, HCMV inh inactive, Shiga toxin inh inactive, Pf growth 48h inactive, CHX counter inactive and Pf growth 96h inconclusive.
Screening COc1ccc(CCNC(=O)CCSc2nc(-c3ccco3)cc(C(F)(F)F)n2)cc1OC returned HCV inh 5.62µM, HCMV inh inactive, Shiga toxin inh inactive, Pf growth 48h 9.28µM, CHX counter inactive and Pf growth 96h inconclusive.
`Nc1ncnc2nn(C3OC(CO)C(O)C3O)nc12` (stereo not given) gave HCMV inh inactive.
For Cc1nc(N2CCN(c3ccccc3O)CC2)c2c(-c3ccccc3)csc2n1 the results were HCV inh inconclusive, HCMV inh inactive, Shiga toxin inh inactive, Pf growth 48h 13.1µM, CHX counter inactive and Pf growth 96h inconclusive.
For Cc1ccc(N(C)S(=O)(=O)c2cccc(C(=O)NCCCN3CCCC3=O)c2)cc1 the results were HCV inh inactive, HCMV inh inactive, Pf growth 48h inconclusive and Pf growth 96h inconclusive.
CCN(CC)C(=O)c1cc2c(=O)c3cc(Cl)ccc3oc2nc1C was read as HCV inh inactive, HCMV inh inactive, Shiga toxin inh inactive, Pf growth 48h inactive, CHX counter inactive and Pf growth 96h inactive.
`CC(C)(C)C1CCC(=NNC(=S)Nc2cccnc2)CC1` (stereo not given) gave HCV inh inactive, HCMV inh inactive, Shiga toxin inh inactive, Pf growth 48h inactive, CHX counter inactive and Pf growth 96h inactive.
Screening CCOC(=O)N1CCC(NC(=O)c2ccccc2C(=O)O)CC1 returned HCV inh inactive, HCMV inh inactive, Shiga toxin inh inactive, Pf growth 48h 5.86µM, CHX counter inactive and Pf growth 96h inactive.
For Cc1ccc(C(=O)Nc2nc3ccccc3n2CCN2CCCC2)cc1 the results were HCV inh inactive, HCMV inh inactive, Shiga toxin inh 104, Pf growth 48h inconclusive and CHX counter 38.
CCN(CC)c1ccc(C=C2C(=O)OC(c3ccccc3)OC2=O)cc1 (stereo not given) was read as HCV inh inactive, HCMV inh inactive, Shiga toxin inh inactive, Pf growth 48h inactive, CHX counter inactive and Pf growth 96h inactive.
O=C(c1ccc2c(=O)n3c(nc2c1)CCC3)N1CCCSC1=Nc1ccccc1 was read as HCV inh inactive, HCMV inh inactive, Pf growth 48h inconclusive and Pf growth 96h inactive.
`C/C(=N/NC(=O)c1cccs1)c1cccc(N)c1` gave HCV inh inactive, HCMV inh inactive, Shiga toxin inh 87.9, Pf growth 48h inactive, CHX counter 42.7 and Pf growth 96h inconclusive.
For CCOC(=O)C1(C)CCCN(C(=O)c2ccc(-c3ccccc3)cc2)C1 (stereo not given) the results were HCMV inh inactive.
For CC1=C(C(=O)OCC(C)C)C(c2ccsc2)C2=C(CCCC2=O)N1 (stereo not given) the results were HCV inh inactive, HCMV inh -78, Shiga toxin inh inactive, Pf growth 48h 13µM, CHX counter inactive and Pf growth 96h 8.3µM.
`OCC1CCN(Cc2cn(Cc3ccccc3)nc2-c2cc3ccccc3o2)CC1` gave HCV inh inactive, HCMV inh inactive, Shiga toxin inh inactive, Pf growth 48h inconclusive, CHX counter inactive and Pf growth 96h inconclusive.
Cn1c(CNC(=O)c2ccccc2F)cc2ccccc21 was read as HCV inh inactive, HCMV inh inactive, Shiga toxin inh inactive, Pf growth 48h inactive, CHX counter 16 and Pf growth 96h inactive.
`CCC[C@H]1[C@@H](NC(=O)Nc2cc(Cl)cc(Cl)c2)CC[C@@]23CCCN2C(=O)CCC[C@@H]13` gave HCMV inh inactive.
Screening CCOC(=O)c1cnc(NCc2ccccc2)nc1C returned HCV inh inconclusive, HCMV inh inactive, Shiga toxin inh 54.7, Pf growth 48h inactive, CHX counter 44.4 and Pf growth 96h inactive.
Screening CCOC(=O)[C@]12Cc3ccccc3[C@H]1N(C)C(=O)c1cc(OC)ccc12 returned HCMV inh -97.
COc1cc(CNc2ccc3[nH]c(=O)[nH]c3c2)ccc1OCc1ccc(F)cc1 was read as HCV inh inconclusive, HCMV inh inactive, Shiga toxin inh 36, Pf growth 48h inactive, CHX counter 31 and Pf growth 96h inactive.
O=C(c1ccccc1)c1cn(CC(=O)N2CCCC2)c2ccccc12 was read as HCV inh inactive, HCMV inh inactive, Shiga toxin inh inactive, CHX counter inactive and Pf growth 96h 3.7µM.
`Cc1ccc(CN2CCN(Cc3cccc(-n4cccn4)c3)CC2CCO)cc1` (stereo not given) gave HCV inh inactive, HCMV inh inconclusive, Shiga toxin inh inactive, Pf growth 48h inactive, CHX counter inactive and Pf growth 96h inactive.
Screening COc1ccc(C(=O)/C=C2/Sc3cc4c(cc3N2C)OCO4)cc1 returned HCV inh inconclusive, HCMV inh inactive, Shiga toxin inh inactive, Pf growth 48h inactive, CHX counter inactive and Pf growth 96h 2.08µM.
`Cn1cccc1/C=C1\SC(=S)N(Nc2ccccc2)C1=O` gave HCV inh inactive, HCMV inh inactive, Shiga toxin inh 51, Pf growth 48h inconclusive, CHX counter 37 and Pf growth 96h inactive.
`Cc1ccc(-c2noc(CNC(=O)c3ccc(C(C)(C)C)cc3)n2)cc1` gave HCMV inh inactive.
For Cc1nc(NC(=S)Nc2ccccc2)sc1C the results were HCV inh inconclusive, HCMV inh inactive, Shiga toxin inh 127.2, Pf growth 48h inactive, CHX counter 42.8 and Pf growth 96h inactive.
O=S(=O)(c1ccc(Br)cc1)c1nc(-c2ccccc2)oc1NCCN1CCOCC1 was read as HCV inh inconclusive, HCMV inh inactive, Shiga toxin inh inactive, Pf growth 48h inconclusive, CHX counter inactive and Pf growth 96h 9.3µM.
Screening COc1cccc2[nH]c(C(=O)NCC3CCCO3)cc12 (stereo not given) returned HCV inh inactive, HCMV inh inactive, Shiga toxin inh inactive, Pf growth 48h inactive, CHX counter inactive and Pf growth 96h inactive.
For Cc1cccc(-n2c(C)c(-c3ccccc3)[nH]c2=S)c1 the results were HCV inh inconclusive, HCMV inh inactive, Shiga toxin inh inactive, Pf growth 48h inconclusive, CHX counter inactive and Pf growth 96h 9.3µM.
`COc1ccc(S(=O)(=O)NCc2cccs2)cc1` gave HCV inh inactive, HCMV inh inactive, Shiga toxin inh inactive, CHX counter inactive and Pf growth 96h inactive.
For CC[C@H](C)[C@H](NC(=O)[C@H](C)NC(=O)[C@H](Cc1cnc[nH]1)NC(=O)[C@@H]1CCCN1C(=O)CNC(=O)[C@H](CC(C)C)NC(=O)[C@H](CC(C)C)NC(=O)[C@H](Cc1ccc(O)cc1)NC(=O)CNC(=O)[C@H](C)NC(=O)[C@H](CO)NC(=O)[C@H](CC(N)=O)NC(=O)[C@H](CC(C)C)NC(=O)[C@@H](NC(=O)[C@H](Cc1c[nH]c2ccccc12)NC(=O)CN)[C@@H](C)O)C(=O)N[C@@H](CC(=O)O)C(=O)N[C@@H](CC(N)=O)C(=O)N[C@@H](Cc1cnc[nH]1)C(=O)N[C@@H](CCCNC(=N)N)C(=O)N[C@@H](CO)C(=O)N[C@@H](Cc1ccccc1)C(=O)N[C@@H](CO)C(=O)N[C@@H](CC(=O)O)C(=O)N[C@@H](CCCCN)C(=O)N[C@@H](Cc1cnc[nH]1)C(=O)NCC(=O)N[C@@H](CC(C)C)C(=O)N[C@H](C(N)=O)[C@@H](C)O the results were Shiga toxin inh inactive and CHX counter inactive.

Screening results (PubChem)
